From PubChem BioAssay
CHX counter: affects cycloheximide protein synthesis inhibition readout, counter-screen; cell reporter, cycloheximide protein synthesis inhibition counterscreen; max response, %; actives 12% (n = 300,000); AID 2314; in the data active = max response mostly above about 13%, no sharp cut-off; inactive = mostly below about 14%; note: read at 38.3 µM for the half of the compounds with a filed dose; 0% is about no effect
AMA1 RON2 block: inhibitors of Plasmodium falciparum AMA1-RON2 interaction; actives 0.2% (n = 360,000); Potency, µM (titrated, usually from 58.2 µM), inactives show at the highest dose activity change, negative = inhibition, hits mostly inhibitors; AlphaScreen AMA1-biotinylated RON2 peptide binding;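 note: potency is the fitted concentration of half-maximal effect; 0% = vehicle wells and -100% = peptide control; nearly all actives have a fitted effect of over 45% in size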
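AMA1 (3D7) with his tag at 25 nM final met compounds first, then biotinylated RON2 peptide at 25 nM; detection used donor plus acceptor beads, 10 µg/mL apiece, read by AlphaScreen after 30 min at room temperature.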
HCV inh: blocks hepatitis C virus; actives 3.4% (n = 340,000); Potency, µM (doses to about 41.8 µM), inactives show at the top dose activity change, negative = inhibition, usual class: inhibitors; Huh7.5.1 HCVcc-Cre infection, luciferase reporter, 44 h; note: potency is the fitted concentration of half-maximal effect; % is set by controls: 0 for no effect and ±100 for the full control effect
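Cells seeded at 1,000/well and cultured 4 h, then compounds added followed by HCVcc-Cre virus (~0.5 moi). After 44 h further culture, luciferase substrate was added, plates held 15 min at room temperature, and luminescence read for 15 sec.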
Pf growth 48h: inhibits P. falciparum growth in the first generation, 48 h; actives 5.9% (n = 310,000); P. falciparum luciferase growth in erythrocytes, 48 h; Potency, µM (highest dose often 28.7 µM), inactives show at the top dose activity change, negative = inhibition, actives largely listed as inhibitors; note: potency is the fitted concentration of half-maximal effect; % is set by controls: 0 for no effect and ±100 for the full control effect
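Erythrocytes infected with P. falciparum carrying an integrated firefly luciferase reporter (2% hematocrit, 0.1% parasitemia final) were exposed to compounds in RPMI 1640 with 0.5% Albumax at 37 C, 5% CO2. Growth inhibition was scored as reduced luminescence.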
Pf growth 96h: P. falciparum growth inhibition at 96 hour, primary screen for plastid delayed-death inhibitors; AID 504834; actives 6.9% (n = 320,000); P. falciparum luciferase reporter growth, 96 h; Potency, µM (doses to about 28.7 µM), for inactives: top-dose activity change, negative = inhibition, hits mostly inhibitors; note: potency is the fitted concentration of half-maximal effect; % is set by controls: 0 for no effect and ±100 for the full control effect
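Erythrocytes infected with luciferase-expressing P. falciparum were dispensed at 2% hematocrit and 0.05% parasitemia (final), then incubated with compounds 96 hours at 37 C in 5% CO2. Luminescence after detection reagent addition reported growth.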
Shiga toxin inh: Shiga toxin inhibition. Vero cells, Shiga toxin protein synthesis inhibition reporter. actives 9.2% (n = 290,000). inhibition, % at 38.7 µM. AID 2315; in the data active = inhibition mostly above about 28%, no sharp cut-off; inactive = mostly below about 43%; note: 0% is about no effect
Starred values were filed as active, the others as inactive. Shown are actives, neighbours in structure and some others; about 21% of the full set was active somewhere. Unless noted, calls come from the whole dose curve; as a rule, active = well fitted curve in the direction sought with a large enough effect; inconclusive = small, poorly fitted or top-dose-only effect, or another doubt; inactive = no such curve, though single readings can be large; an effect the other way counts as inactive or inconclusive.

Screening CCc1nc2ccc(C(=O)Nc3cccc(NS(C)(=O)=O)c3)cn2c1N(C)CCN1CCOCC1 returned AMA1 RON2 block -3%.
`CCOc1ccccc1N1CCN(C(=O)c2ccccc2OCc2c(C)noc2C)CC1` gave AMA1 RON2 block 49%, HCV inh -1%, Pf growth 48h inconclusive and Pf growth 96h inconclusive.
N/C(Cc1cccs1)=N\OC(=O)COc1ccccc1Cl was read as CHX counter 60*, AMA1 RON2 block 90%, HCV inh -5%, Pf growth 48h 106% and Shiga toxin inh 119*.
Screening CC(=O)Nc1cccc(C(=O)OCC(=O)NC(=O)c2ccccc2)c1 returned AMA1 RON2 block -3%, HCV inh inconclusive, Pf growth 48h 36% and Pf growth 96h 40%.
Screening CCc1ccc(NC(=O)c2sccc2-n2cccc2)cc1 returned CHX counter 19*, AMA1 RON2 block inconclusive, HCV inh -26%, Pf growth 48h inconclusive, Pf growth 96h 118% and Shiga toxin inh 55.
`NC(=O)c1ccc(OCC(F)(F)C(F)(F)C(F)(F)C(F)(F)C(F)(F)C(F)F)cc1` gave CHX counter -3, AMA1 RON2 block -4%, HCV inh 0%, Pf growth 48h 7%, Pf growth 96h 12µM* and Shiga toxin inh -17.
O=C(NN=C1CCCCC1)Nc1ccccc1Cl was read as AMA1 RON2 block 32%, HCV inh inconclusive, Pf growth 48h -5% and Pf growth 96h inconclusive.
Cc1ccc(OCC(=O)NC(=S)Nc2ccccn2)c(Br)c1 was read as CHX counter 28*, AMA1 RON2 block 80%, HCV inh 18%, Pf growth 48h 133%, Pf growth 96h 195% and Shiga toxin inh 83*.
For COc1cccc(-c2nnc3sc(-c4ccccn4)nn23)c1 the results were CHX counter 3, AMA1 RON2 block 6%, HCV inh -16%, Pf growth 48h -18%, Pf growth 96h inconclusive and Shiga toxin inh 26.
Screening CC(C)Cc1cc(C(=O)NCc2cccs2)no1 returned CHX counter 40*, AMA1 RON2 block 3%, HCV inh 18%, Pf growth 48h 113%, Pf growth 96h inconclusive and Shiga toxin inh 84*.
CCOC(=O)/C=C/C(=O)Nc1ccc(-c2nnc3n2CCCCC3)cc1 was read as CHX counter -5, AMA1 RON2 block -1%, HCV inh 14%, Pf growth 48h inconclusive, Pf growth 96h 0.33µM* and Shiga toxin inh -2.
For CCC(NS(=O)(=O)c1ccc2c(c1)NC(=O)C(C)C(=O)N2)c1cccs1 (centres undefined) the results were CHX counter -2, AMA1 RON2 block 14%, HCV inh 13%, Pf growth 48h 38%, Pf growth 96h 21% and Shiga toxin inh 3.
COc1ccc(-c2cc(C3CCNCC3)[nH]n2)cc1 was read as CHX counter 10, AMA1 RON2 block -6%, HCV inh -11%, Pf growth 48h 2.6µM*, Pf growth 96h 2.3µM* and Shiga toxin inh 23.
`CCOC(=O)N1CCC(NS(=O)(=O)c2ccc(C)cc2)CC1` gave CHX counter 1, AMA1 RON2 block 5%, HCV inh -15%, Pf growth 48h 8%, Pf growth 96h inconclusive and Shiga toxin inh -6.
`O=CN/C=C/c1cccc(O)c1` gave AMA1 RON2 block 12% and HCV inh 24%.
Screening O=C(O)c1cccc2c(/C=N/Nc3ccccn3)c[nH]c12 returned CHX counter 39*, AMA1 RON2 block 0%, HCV inh 32%, Pf growth 48h 83%, Pf growth 96h 93% and Shiga toxin inh 70*.
`Cc1ccc(-n2c(SCC(=O)NCCN3C(=O)CSC3=O)nnc2-c2ccccc2F)cc1` gave CHX counter -1, AMA1 RON2 block -1%, HCV inh -1%, Pf growth 48h -12%, Pf growth 96h 15µM* and Shiga toxin inh -1.
COc1cccc(-c2nnn(CC(C)=O)n2)c1 was read as CHX counter 53*, AMA1 RON2 block -19%, HCV inh 8%, Pf growth 48h inactive, Pf growth 96h inconclusive and Shiga toxin inh active.
Cc1cccc(NC(=O)CNC(=O)CSc2nnc(C(F)(F)F)n2C)c1C was read as AMA1 RON2 block -25%, HCV inh 5%, Pf growth 48h -8% and Pf growth 96h -35%.
Screening Clc1ccccc1-c1ccc(/C=N/Nc2nncc(-c3ccccc3)n2)o1 returned CHX counter 8, AMA1 RON2 block 60%, HCV inh -21%, Pf growth 48h 18%, Pf growth 96h 30% and Shiga toxin inh 26.
Cc1cccc(NC(=O)NC2CCCCCCC2)c1C was read as CHX counter -3, AMA1 RON2 block -2%, HCV inh -11%, Pf growth 48h 0%, Pf growth 96h inconclusive and Shiga toxin inh -6.
Screening CCOc1ccc(N(CC(=O)N2CCCC2)S(=O)(=O)c2c(C)noc2C)cc1 returned CHX counter -4, AMA1 RON2 block 2%, HCV inh 12%, Pf growth 96h -3% and Shiga toxin inh 5.
Screening C=CCOC(=O)CCCC(=O)NC1CCCCC1 returned CHX counter 8, AMA1 RON2 block 5%, HCV inh -7%, Pf growth 48h 21%, Pf growth 96h -15% and Shiga toxin inh active.
COc1ccc(CCC(=O)NNC(=O)c2ccc(OC)cc2)cc1 was read as CHX counter 7, AMA1 RON2 block 31%, HCV inh -2%, Pf growth 48h 19%, Pf growth 96h 36% and Shiga toxin inh -8.
`CCCOc1ccccc1OCC(=O)Nc1cc(Cl)ccc1-n1cncn1` gave AMA1 RON2 block -14%, HCV inh inconclusive, Pf growth 48h 12µM* and Pf growth 96h 9.3µM*.
Screening CN(C)S(=O)(=O)c1cccc(NC(=O)Cn2cc(C(F)(F)F)cc(Cl)c2=O)c1 returned CHX counter 7, AMA1 RON2 block -2%, HCV inh 6%, Pf growth 48h -9%, Pf growth 96h 26% and Shiga toxin inh 71*.
For Cc1c(C(=O)NCC2COc3ccccc3O2)oc2ccc(S(=O)(=O)N(C)C3CCCCC3)cc12 (centres undefined) the results were CHX counter -4, AMA1 RON2 block -6%, HCV inh 7%, Pf growth 48h 9.3µM* and Shiga toxin inh -11.
